Bioassay records from PubChem BioAssay.
Most compounds without a hit are left out; they make up all but 9.2% or so of the library.
NPC1 promoter act: NPC1 promoter activation; Potency, µM (series often up to 9.22 µM), inactives show at the top dose activation, actives largely listed as activators; 2.4% of 320,000 active; Huh7 NPC1 promoter luciferase reporter, 24 h; AID 485313; also: % of control where 0% means no effect; nearly all actives have a fitted effect of over 60% in size
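Readout is luciferase luminescence, reflecting NPC1 promoter activation in stably transfected Huh7 cells after 24 h compound exposure at 37 °C in reduced-serum medium with 10% FBS.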
ELG1 genotox: genotoxicity induction in ELG1-luciferase HEK293T cells; HEK293T ELG1-luciferase reporter, luminescence, 16 h; Potency, µM (titrated, usually from 46 µM), inactives show at the top dose activity change, positive = activation, hits mostly activators; 1.3% of 330,000 active; also: % of control where 0% means no effect; nearly all actives have a fitted effect of over 60% in size
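HEK293T cells expressing luciferase-tagged ELG1 were treated with compound or DMSO for 16 hr at 37°C. Luciferase activity was then read after 30 min with ONE-Glo at room temperature; rising signal flags genetic stress.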
SMN2 splice up: SMN2 splice variant enhancement; 2.8% of 210,000 active; AID 1458; Potency, µM (titrated, usually from 46.1 µM), without a hit: at the highest dose activity change, positive = activation, most hits filed as activators; HEK293 SMN2-luciferase splicing reporter, luminescence, 30-36 h; also: % of control where 0% means no effect; nearly all actives have a fitted effect of over 55% in size
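qHTS luciferase splicing reporter: luminescence rises when SMN2 exon 7 is included in transfected HEK293 cells. Compound exposure lasted 30-36 h at 37C, with 4.5 mM final sodium butyrate as control, followed by a ONE-Glo read.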
FLuc counter: counter-screen for miR-21 project: firefly luciferase inhibitors or activators; P08659; purified FLuc, Km substrates, luminescence inhibition; Potency, µM (series often up to 57.5 µM), without a hit: top-dose activity change, negative = inhibition, hits mostly inhibitors; 6.9% of 360,000 active; AID 588342;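 also: plate controls were vehicle for no effect and reference inhibitor for full effect; nearly all actives have a fitted effect of over 55% in size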
Target sequence (P08659 whole entry, looked up): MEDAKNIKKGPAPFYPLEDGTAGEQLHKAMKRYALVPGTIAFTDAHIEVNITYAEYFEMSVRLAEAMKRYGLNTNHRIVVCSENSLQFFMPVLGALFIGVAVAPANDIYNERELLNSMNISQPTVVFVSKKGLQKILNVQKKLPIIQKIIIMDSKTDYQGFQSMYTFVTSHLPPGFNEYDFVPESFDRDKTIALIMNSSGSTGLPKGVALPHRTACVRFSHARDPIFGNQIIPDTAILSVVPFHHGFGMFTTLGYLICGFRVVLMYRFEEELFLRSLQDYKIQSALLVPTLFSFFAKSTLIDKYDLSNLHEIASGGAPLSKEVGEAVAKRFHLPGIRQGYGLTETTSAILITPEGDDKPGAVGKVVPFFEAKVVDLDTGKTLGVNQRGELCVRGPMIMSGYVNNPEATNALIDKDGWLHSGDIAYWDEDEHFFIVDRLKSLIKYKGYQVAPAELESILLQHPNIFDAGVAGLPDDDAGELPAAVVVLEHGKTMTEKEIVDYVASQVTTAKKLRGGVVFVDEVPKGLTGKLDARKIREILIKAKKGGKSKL
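Purified P. pyralis luciferase (10nM final) with 10uM D-luciferin and 10uM ATP (Km levels) in 50mM Tris acetate pH 7.5, 10mM Mg acetate, 0.01% Tween-20, 0.05% BSA; qHTS 6-point titration, ~60 µM downward; luminescence read.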
Rab9 promoter act: activates the Rab9 promoter; Huh7 Rab9 promoter-luciferase reporter, luminescence, 24 h; Potency, µM (doses to about 9.22 µM), without a hit: at the highest dose activation, negative = inhibition, most hits filed as activators; 2.8% of 320,000 active; AID 485297; also: % of control where 0% means no effect; nearly all actives have a fitted effect of over 60% in size
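Stable Rab9-luc Huh7, 1500 cells/well, 2 h settle; cmpd in DMSO, 24 h, 37 °C/5% CO2; luciferase reagent 10 min RT; luminescence.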
ELG1 repair inh: ELG1-dependent DNA repair inhibition; HEK293T ELG1-luciferase reporter, luminescence, 16 h; DNA damage induced by 5-fluorouridine; Potency, µM (highest dose often 46.1 µM), for inactives: top-dose activity change, negative = inhibition, usual class: inhibitors; 2.3% of 330,000 active; also: % is scaled to controls: 0 for no effect and ±100 for the full control effect; nearly all actives have a fitted effect of over 55% in size
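Reporter activity after DNA damage by 5-fluorouridine is monitored. Compound-treated cells incubate 16 hr at 37 °C, then ONE-Glo is added for 30 min before luminescence reading.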
* hit, by the source's call; ? = inconclusive; / = no result shown; [ ] = another dose, or the depositor's remark. Calls follow the shape of the dose curve; as a rule, active = well fitted curve in the direction sought with a large enough effect; inconclusive = small, poorly fitted or top-dose-only effect, or another doubt; inactive = no such curve, though single readings can be large; an effect the other way counts as inactive or inconclusive. Potency is read from the fitted curve at half-maximal effect.

SMILES	NPC1 promoter act	ELG1 genotox	SMN2 splice up	FLuc counter	Rab9 promoter act	ELG1 repair inh
COc1ccc(N/N=C(\C#N)C(=N)N2CCOCC2)cc1	20%	18µM*	15%	?	24%	?
O=C(Nc1nccs1)c1cn2ccccc2n1	0.32µM*	?	/	1.3µM*	0.11µM*	?
COc1ccc(S(=O)(=O)Nc2cc(SCC(=O)O)c(O)c3ccccc23)cc1	-27%	-31%	/	?	-32%	16µM*
O=C(Nc1ccccc1)c1ccc(-c2ccccc2C(F)(F)F)o1	21%	16%	16%	17µM*	19%	?
CCn1c(SCc2ccccc2F)nnc1-c1ccncc1	-6%	-5%	/	3%	-1%	-22%
CCc1nc2ccc(C(=O)NCCc3ccc(OC)c(OC)c3)cc2nc1CC	3%	-4%	/	-2%	-2%	-13%
Cc1cccc(N2CCN(C(=O)c3cccc(N4C(=O)C5C6C=CC(C6)C5C4=O)c3)CC2C)c1 (centres undefined)	-1%	-11%	/	2%	2%	13µM*
COc1ccc(-c2nc3ccccc3n2OC(C)C(=O)O)cc1 (centres undefined)	-2%	?	/	11µM*	0%	?
CCCCOC(=O)c1ccc(NC(=O)C2(c3cccs3)CCOCC2)cc1	/	/	/	-1%	/	/
O=C(Nc1ccccc1)OCCCc1ccccc1	?	-27%	?	19µM*	?	?
O=C(Nc1ccc(F)cc1)c1nc[nH]c1C(=O)O	-7%	0%	/	-6%	0%[1.84 µM]	-2%
Cc1nn(Cc2ccccc2Cl)c(C)c1C(=O)N(C)CC(=O)Nc1cccc(F)c1	-6%	-5%	/	-11%	0%	-16%
CC(OC(=O)CCN=C1NS(=O)(=O)c2ccccc21)C(=O)Nc1ccc(F)cc1 (centres undefined)	-2%	-1%	/	-4%	-4%	-6%
Cc1cc(C(=O)CN2C(=O)c3ccccc3C2=O)c(C)n1Cc1cccs1	0.5µM*	?	14µM*	0.85µM*	0.4µM*	?
Cc1ccc(C(C)C)c(OCC(=O)Nc2cccc(S(=O)(=O)NC3=NCCCCC3)c2)c1	0%	-19%	/	0%	-1%	23µM*
CCc1c(C)sc2nc3c(C(=O)N4CCOCC4)cc(C(=O)c4ccccc4O)cn3c(=O)c12	2%	-12%	-15%	-12%	-15%	?
O=[N+]([O-])c1cccc2ccc(/C=C/c3ccc(F)cc3)nc12	20%	25%	?	8.5µM*	1%	?
O=C(CN1CCN(S(=O)(=O)c2ccc(F)cc2)CC1)Nc1ccnn1C1CCCC1	0%	-1%	/	-2%	-1%	-18%
COc1ccc(C(=O)CCC(=O)O)cc1	1%	6%	-14%	4%	-8%	5%
COc1cccc(C(=O)Nc2ccc(-c3cn4cccnc4n3)cc2)c1OC	/	/	-10%	-6%	/	/
Nc1c(N=Nc2cccc(Cl)c2)c(=O)[nH]n1-c1ccccc1	14%	5%	21%	-3%	25%	?
CCc1ccc(NC(=S)N2CCCCCCC2)cc1	?	?	16µM*	4.8µM*	?	?
CC(C)N1CCC2(CC1)N=C(c1ccc3c(c1)OCO3)CC(c1cc(Cl)ccc1O)N2 (centres undefined)	-4%	-16%	-23%	17µM*	-1%	-22%
CCOCCCN1C(=O)C(=O)N(CC(=O)N2c3ccccc3NC(=O)CC2C)C1=O (centres undefined)	0%	1%	/	/	-3%	2%
O=C(CSc1nc2ccsc2c(=O)n1NC(=O)c1ccccc1)Nc1nccs1	12%	7%	20µM*	-7%	25%	?
SMILES	NPC1 promoter act	ELG1 genotox	SMN2 splice up	FLuc counter	Rab9 promoter act	ELG1 repair inh
CCN1CCN(c2oc(/C=C/c3ccccc3OC)nc2C#N)CC1	/	/	-1%	0%	/	/
c1cc(-c2nnc3sc(C4CCCCC4)nn23)ccn1	6%	-23%	-11%	3%	-2%	9.2µM*
c1ccc(C2=Nn3c(nnc3-c3cccs3)SC2)cc1	-5%	0%	/	3%	-3%	13%
COCC(C)n1c(C)cc(C(=O)CSc2nc3ccccc3c(=O)[nH]2)c1C (centres undefined)	13%	-7%	-42%	?	21%	16µM*
O=C(COc1ccc([N+](=O)[O-])cc1)Nc1cccnc1	-1%	-2%	/	-11%	2%	4%
COc1ccccc1OCC(=O)N/N=C/c1cccc2cccnc12	-3%	-1%	/	-18%	-5%	-16%
O=C(NCC(c1ccco1)N1CCCC1)c1cc2ccccc2s1 (centres undefined)	0%	2%	/	-1%	-15%	1%
O=C(NNc1ccccc1F)c1ccccc1	3%	9%	/	-5%	6%	15µM*
CC1CCN(S(=O)(=O)c2ccc3c(c2)CCC(=O)N3CC(=O)Nc2cccc(C#N)c2)CC1	8%	/	/	-2%	-5%	/
COc1ccc(-c2noc(-c3ccc(NC(C)c4ccccc4)c([N+](=O)[O-])c3)n2)cc1OC (centres undefined)	/	/	/	11µM*	/	/
S=C(NCc1ccco1)Nc1cc(-c2ccccc2)[nH]n1	7%	7%	10%	?	1%	-13%
CC1=C(C(=O)Nc2cccnc2)C(c2ccccc2)n2nc(SCc3ccccc3F)nc2N1 (centres undefined)	/	/	2%	-3%	/	/
O=C(O)Cc1sc(Nc2ccc(C(=O)O)cc2)nc1-c1ccccc1	/	/	13%	?	/	/
CC(C)(C)NC(=O)NC(=O)CN1CCN(c2ncc(C(F)(F)F)cc2Cl)CC1	-1%	-8%	-58%	2%	-1%	7.3µM*
Cc1cc(C(=O)O/N=C(\N)c2ccncc2)ccc1[N+](=O)[O-]	?	?	/	17µM*	3.2µM*	?
Cc1ccc(NC(=O)Cc2coc3c(C)c(C)ccc23)cc1Cl	/	/	3%	-8%	/	/
CC1=NN(c2nc(-c3ccc(C)cc3)cs2)C(=O)C1N=Nc1cccc(C)c1 (centres undefined)	28%	1%	1%[1.84 µM]	?	?	?
COc1ccccc1OCCSc1nc2ccccc2n1CC(N)=O	-3%	3%	/	15µM*	5%	?
Cc1ccccc1NC(=O)c1cc2ccccn2n1	3.5µM*	?	/	3.4µM*	1.4µM*	?
CC(C)Oc1ccc(C(=O)OC(C)C(=O)Nc2nc(-c3cccc([N+](=O)[O-])c3)cs2)cc1 (centres undefined)	-2%	-4%	-13%	2%	-6%	16µM*
O=C(C(=O)N1CCN(c2cccc(Cl)c2)CC1)c1cn(CC(=O)N2CCOCC2)c2ccccc12	-9%	-5%	/	2%	-4%	3%
COCCCn1c(=NC(=O)c2ccncc2)c(C#N)cc2c(=O)n3cccc(C)c3nc21	-4%	-6%	?	-1%	-5%	-12%
Cc1cc(C)cc(NC(=O)CCS(=O)(=O)c2ccc3nc(C)sc3c2)c1	/	/	/	-9%	/	/
COc1ccc(OCc2cccc(C(=O)O)c2)cc1	0.0006µM*	/	0.04µM*	0.03µM*	1µM*	?
